In the supplement of paper PMC13380429:

System: Vero E6 infected with SARS-CoV-2
Assay: inhibition of SARS-CoV-2 cytopathic effect; higher = more antiviral protection, active = above 15
Settings: 48 h

Measured: inhibition of SARS-CoV-2 cytopathic effect

c1ccc2c(c1)sc1ccccc12 [dibenzothiophene]
inactive: 1 nM -0.91% | 8.33 nM 1.31% | 100 nM 0.34% | 833.33 nM 0.07% | 10000 nM 0.68%

CCCCCCCCCCCCCCCCCCCCCCO [docosanol]
inactive: 1 nM -8.94% | 8.33 nM -7.8% | 100 nM -10.4% | 833.33 nM -7.91% | 10000 nM -4.03%

FC(F)(F)c1cc(NC(=S)Nc2ccc(Br)cc2-c2nnn[nH]2)cc(C(F)(F)F)c1
inactive: 1 nM -3.42% | 8.33 nM -1.08% | 100 nM -1.11% | 833.33 nM 3.36% | 10000 nM 0.52%

CCCCCCc1ccc(O)cc1O [hexylresorcinol]
inactive: 1 nM 1.73% | 8.33 nM 1.1% | 100 nM 2.21% | 833.33 nM 4.02% | 10000 nM 3.14%

C[C@@H]1C[C@H]2[C@@H]3CCC4=CC(=O)C=C[C@]4(C)[C@@]3(Cl)[C@@H](O)C[C@]2(C)[C@@]1(OC(=O)c1ccco1)C(=O)CCl
inactive: 1 nM -0.2% | 8.33 nM -2.64% | 100 nM -2.34% | 833.33 nM -2.86% | 10000 nM 3.12%

c1ccc(-c2ccc(C(c3ccccc3)n3ccnc3)cc2)cc1 (stereo not given) [bifonazole]
active: 10000 nM 15.4%
inactive: 1 nM 3.05% | 8.33 nM 3.28% | 100 nM 4.39% | 833.33 nM -11.6%

O=C(Nc1ccc(-c2ccncc2)cc1)N[C@H](CO)c1ccccc1
inactive: 1 nM -3.49% | 8.33 nM 2.37% | 100 nM -1.14% | 833.33 nM -0.94% | 10000 nM -7.89%

C#CCN[C@@H]1CCc2ccccc21 [rasagiline]
inactive: 1 nM 0.63% | 8.33 nM -1.47% | 100 nM -1.63% | 833.33 nM -1.24% | 10000 nM -0.6%

Cc1cc(C)c(N(Cc2ccccc2)S(=O)(=O)c2ccc(OCCNC(=O)c3cc4ccccc4o3)cc2)c(C(=O)NO)c1
inactive: 1 nM -0.99% | 8.33 nM 0.92% | 100 nM -1.74% | 833.33 nM -1.22% | 10000 nM -6.93%

CC/C(=C(\c1ccccc1)c1ccc(OCCN(C)C)cc1)c1ccccc1 [tamoxifen]
inactive: 1 nM -0.39% | 8.33 nM 1.81% | 100 nM 0.36% | 833.33 nM 0.06% | 10000 nM 11.2%

Cc1cc2c(C(C)C)c(O)c(O)c(C=O)c2c(O)c1-c1c(C)cc2c(C(C)C)c(O)c(O)c(C=O)c2c1O [gossypol]
inactive: 1 nM -0.82% | 8.33 nM -3.04% | 100 nM -0.64% | 833.33 nM -2.5% | 10000 nM -6.17%

Cc1ccccc1N(C)C(=O)c1ccc([S+]([O-])c2nccs2)c([N+](=O)[O-])c1 (stereo not given)
inactive: 1 nM -0.08% | 8.33 nM -0.71% | 100 nM 1.56% | 10000 nM 12.2%
active: 833.33 nM 16.5%

NC(=O)[C@@H]1CC[C@@H]2CN1C(=O)N2OS(=O)(=O)O [avibactam]
inactive: 1 nM -1.08% | 8.33 nM 0.92% | 100 nM -0.14% | 833.33 nM 0.95% | 10000 nM 1.7%

Cc1[nH]c2ccccc2c1CCNC(=O)c1cccs1
inactive: 1 nM -3.95% | 8.33 nM -2.61% | 100 nM -2.69% | 833.33 nM 1.32%
active: 10000 nM 16%

N#Cc1ccc(C(c2ccc(C#N)cc2)n2cncn2)cc1 [letrozole]
inactive: 1 nM -1.89% | 8.33 nM 4.26% | 100 nM 0.11% | 833.33 nM -2.14% | 10000 nM -1.61%

Cc1cnc(Nc2ccc(N3CCN(C)CC3)cc2)nc1Nc1cccc(S(=O)(=O)NC(C)(C)C)c1
inactive: 1 nM -0.35% | 8.33 nM -0.73% | 100 nM 0.51% | 833.33 nM -7.25% | 10000 nM -21.1%

O=C(COP(=O)(O)O)[C@@H](O)[C@H](O)[C@H](O)COP(=O)(O)O [fosfructose]
inactive: 1 nM -6.09% | 8.33 nM -3.73% | 100 nM -0.5% | 833.33 nM 1.38% | 10000 nM -1.68%

CN1C(C(=O)Nc2ccccn2)=C(O)c2sccc2S1(=O)=O [tenoxicam]
inactive: 1 nM -1.61% | 8.33 nM -5.04% | 100 nM -1.6% | 833.33 nM 0.7% | 10000 nM -2.71%

O=C1C(O)=C(O)C(=O)C(O)=C1O [tetroquinone]
inactive: 1 nM -0.23% | 8.33 nM 0.57% | 100 nM 1.71% | 833.33 nM -0.73% | 10000 nM -0.73%

Cc1csc(NC(=O)CSc2ccc(-c3ccccc3)nn2)n1
inactive: 1 nM 6.45% | 8.33 nM -1.88% | 100 nM -1.71% | 833.33 nM -1.48% | 10000 nM 12.2%

COC(=O)/C=C/C(=O)N[C@@H]1CC[C@@]2(O)[C@H]3Cc4ccc(O)c5c4[C@@]2(CCN3CC2CC2)[C@H]1O5 [beta-funaltrexamine]
inactive: 1 nM -1.34% | 8.33 nM 1.21% | 100 nM -0.8% | 833.33 nM 1.68% | 10000 nM 6.01%

CCCCN(CCCC)CC(O)c1cc(Cl)cc2c1-c1ccc(Cl)cc1/C2=C/c1ccc(Cl)cc1 (stereo not given) [lumefantrine]
inactive: 1 nM -1.1% | 8.33 nM 3.13% | 100 nM 2.25% | 833.33 nM 0.99% | 10000 nM -1.35%

Nc1cc(F)ccc1NC(=O)/C=C/c1cnn(C/C=C/c2ccccc2)c1
inactive: 1 nM -1.39% | 8.33 nM 1.78% | 100 nM 0.89% | 833.33 nM -2.26% | 10000 nM -1.9%

Nc1ccn([C@@H]2O[C@H](CO)[C@@H](O)[C@@H]2O)c(=O)n1 [cytarabine]
inactive: 1 nM -0.13% | 8.33 nM 2.91% | 100 nM 2.21% | 833.33 nM -1% | 10000 nM -2.58%

O=C(NCCCN1CCCCCC1)C(c1ccccc1)C1CCCCC1 (stereo not given)
inactive: 1 nM -0.49% | 8.33 nM 0.99% | 100 nM 0.31% | 833.33 nM -2.41% | 10000 nM -8.06%

C[N+]1(C)CCC(OC(=O)C(c2ccccc2)c2ccccc2)CC1
inactive: 1 nM -1.59% | 8.33 nM 2.05% | 100 nM 1.2% | 833.33 nM 1.67% | 10000 nM 1.67%

NC(=O)N/N=C/c1ccc([N+](=O)[O-])o1 [nitrofurazone]
inactive: 1 nM 0.32% | 8.33 nM 0.46% | 100 nM -1.2% | 833.33 nM -0.04% | 10000 nM 0.07%

CC(C)n1nc(-c2ccc3oc(N)nc3c2)c2c(N)ncnc21
inactive: 1 nM 1.94% | 8.33 nM 2.32% | 100 nM 1.66% | 833.33 nM -3.23% | 10000 nM -4.59%

CC(C)C[C@H](NC(=O)OCc1ccccc1)C(=O)N[C@@H](C[C@@H]1CCNC1=O)C(O)S(=O)(=O)O (stereo not given in full) [GC376 sodium]
inactive: 1 nM 0.45% | 8.33 nM -0.81% | 100 nM 0.28% | 833.33 nM -0.83%
active: 10000 nM 70.6%

O=c1[nH]c2ccccc2n1C1CCN(CCCC(c2ccc(F)cc2)c2ccc(F)cc2)CC1 [pimozide]
inactive: 1 nM 0.44% | 8.33 nM 1.6% | 100 nM 0.1% | 833.33 nM -0.58% | 10000 nM -5.7%

CN1CCN(c2ccc3ccccc3n2)CC1 [N-methylquipazine]
inactive: 1 nM 0.97% | 8.33 nM -1.57% | 100 nM 0.41% | 833.33 nM -1.31% | 10000 nM -0.19%

Nc1ncnc2c1ncn2[C@@H]1O[C@H](CO)C[C@H]1O [cordycepin]
inactive: 1 nM -1.1% | 8.33 nM 0.92% | 100 nM 1.03% | 833.33 nM -0.81% | 10000 nM -3.28%

CC(C)=CC[C@@H](O)C1=CC(=O)c2c(O)ccc(O)c2C1=O [Shikonin]
inactive: 1 nM 0.59% | 8.33 nM 0.65% | 100 nM 0.38% | 833.33 nM 3.65% | 10000 nM 2.04%

COC1=CC(=O)C[C@@H](C)[C@]12Oc1c(Cl)c(OC)cc(OC)c1C2=O [griseofulvin]
inactive: 1 nM 1.17% | 8.33 nM 0.82% | 100 nM 0.95% | 833.33 nM 2.52% | 10000 nM 1.84%

CN(C)c1nc(N(C)C)nc(N(C)C)n1 [altretamine]
inactive: 1 nM 2.31% | 8.33 nM -1.41% | 100 nM 0.54% | 833.33 nM -0.29% | 10000 nM 2.53%

Fc1ccccc1-c1nc2ccn(Cc3ccc(-c4ccc(C(F)(F)F)cc4C(F)(F)F)nn3)cc-2n1 [tegobuvir]
inactive: 1 nM 0.53% | 8.33 nM 2.58% | 100 nM 3.4% | 833.33 nM 1.35% | 10000 nM -1.75%

O=C(O)C1=CCNCC1 [isoguvacine]
inactive: 1 nM 0.65% | 8.33 nM 0.98% | 100 nM 0.98% | 833.33 nM 3.23% | 10000 nM 2.12%

NC/C(=C/F)CCc1ccc(F)cc1 [mofegiline]
inactive: 1 nM 3.65% | 8.33 nM 2.09% | 100 nM 1.29% | 833.33 nM -1.58% | 10000 nM -3.87%

O=P1(N(CCCl)CCCl)NCCCO1 (stereo not given) [cyclophosphamide]
inactive: 1 nM -3.03% | 8.33 nM 0.27% | 100 nM -0.35% | 833.33 nM -1.65% | 10000 nM 0.46%

O=C(c1ccc(F)cc1)C1CCN(CCn2c(=O)[nH]c3ccccc3c2=O)CC1 [ketanserin]
inactive: 1 nM 1.58% | 8.33 nM -0.51% | 100 nM -0.25% | 833.33 nM 2% | 10000 nM -1.33%

O=C1CCC[C@@H]2[C@H]3CCC[N+]4([O-])CCC[C@@H](CN12)[C@@H]34 (stereo not given in full) [oxymatrine]
inactive: 1 nM 2.76% | 8.33 nM 1.55% | 100 nM 1.11% | 833.33 nM 0.79% | 10000 nM -1.71%
